PubChem BioAssay (Tox21)
Results filed as inconclusive are left out. The source made the active and inactive calls. Unless noted, the call rests on the fitted dose curve; in most records, active means well fitted curve in the direction sought with a large enough effect in the repeat runs; inconclusive means weak or mixed curves; inactive means no such curve, though single readings can be large; an effect the other way counts as inactive or inconclusive.

Experiments:
[1] = qHTS assay to identify small molecule agonists of the peroxisome proliferator-activated receptor delta (PPARd) signaling pathway - cell viability counter screen (AID 743211); further: nearly all actives have a fitted effect of over 55% in size
Method in brief: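 Counter screen for cytotoxicity run in parallel with the PPARd reporter screen. Beta-lactamase reporter HEK293H cells exposed to compounds 17 h; ATP-based CellTiter-Glo luminescence quantified viability.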

[2] = molecular target: Peroxisome proliferator-activated receptor delta (Homo sapiens) (UniProt Q03181); assay: qHTS assay to identify small molecule agonists of the peroxisome proliferator-activated receptor delta (PPARd) signaling pathway (AID 743212; calls by dose curve)
Chain of Peroxisome proliferator-activated receptor delta (Homo sapiens) (Q03181 whole entry, looked up): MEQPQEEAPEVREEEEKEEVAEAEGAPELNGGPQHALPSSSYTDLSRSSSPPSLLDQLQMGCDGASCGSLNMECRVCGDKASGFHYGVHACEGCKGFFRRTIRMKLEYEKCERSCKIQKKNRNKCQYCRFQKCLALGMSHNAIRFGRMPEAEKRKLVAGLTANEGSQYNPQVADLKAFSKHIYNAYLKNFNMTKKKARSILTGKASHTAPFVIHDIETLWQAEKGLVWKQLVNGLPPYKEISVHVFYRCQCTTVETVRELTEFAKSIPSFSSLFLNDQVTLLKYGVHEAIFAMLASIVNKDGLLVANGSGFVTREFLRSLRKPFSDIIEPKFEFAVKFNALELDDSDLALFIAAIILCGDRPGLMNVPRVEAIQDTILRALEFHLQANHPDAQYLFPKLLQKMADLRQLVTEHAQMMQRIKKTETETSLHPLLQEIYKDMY
Method in brief: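 Cells expressing a UAS-driven beta-lactamase reporter (PPARd-bla HEK293H) were given test compounds after a 5 h settle and kept at 37 C. Reporter activity was then measured as FRET fluorescence using LiveBLAzer B/G substrate.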

[3] = qHTS assay to identify small molecule antagonists of the peroxisome proliferator-activated receptor delta (PPARd) signaling pathway - cell viability counter screen (AID 743213); further: nearly all actives have a fitted effect of over 50% in size
Method in brief: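 Luminescence from CellTiter-Glo, added after the bla read and incubated 30 min at room temperature, gives viability of HEK293H PPARd-bla cells exposed to compounds for 17 h at 37 C with 300 nM L165041.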

[4] = molecular target: Peroxisome proliferator-activated receptor delta (Homo sapiens) (UniProt Q03181); assay: qHTS assay to identify small molecule antagonists of the peroxisome proliferator-activated receptor delta (PPARd) signaling pathway (AID 743215; active means well fitted inhibition curve with a large enough effect in the signal ratio in the repeat runs, not every such curve was filed as active; the % refers to the signal ratio;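 further: cells stimulated with agonist L165041 at 300 nM final during compound exposure; series mostly up to about 62 µM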)
Method in brief: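 HEK293H GeneBLAzer PPARd UAS-bla reporter cells; cpd + L165041 300 nM final, 17 h 37 C; LiveBLAzer B/G FRET substrate 2 h RT; fluorescence intensity read-out. Antagonist mode.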

[5] = qHTS assay to identify small molecule agonists of the farnesoid-X-receptor (FXR) signaling pathway - cell viability counter screen (AID 743218); further: nearly all actives have a fitted effect of over 45% in size
Method in brief: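 Luminescence from CellTiter-Glo, read after 30 min at RT, reports viability of GeneBLAzer FXR-UAS-bla HEK 293T cells treated 16 h with compounds in the wells used for the beta-lactamase reporter.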

[6] = qHTS assay to identify small molecule agonists of the vitamin D receptor (VDR) signaling pathway - cell viability counter screen (AID 743224); further: series mostly up to about 63 µM; nearly all actives have a fitted effect of over 50% in size
Method in brief: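 Cytotoxicity counter screen: VDR-bla cells, 16 h compound exposure at 37C, 5% CO2; CellTiter-Glo luminescence, 30 min RT, same wells as bla read.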

[7] = qHTS assay to identify small molecule antagonists of the vitamin D receptor (VDR) signaling pathway - cell viability counter screen (AID 743225); further: nearly all actives have a fitted effect of over 50% in size
Method in brief: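 HEK293T VDR-bla; cpd + 1a,25-(OH)2D3 3 nM final, 16 h 37C/5% CO2; B/G FRET substrate 2 h RT; then CellTiter-Glo 30 min RT, luminescence.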

[8] = qHTS assay to identify small molecule agonists of the NFkB signaling pathway - cell viability counter screen (AID 1159515; calls by dose curve; further: series mostly up to about 61 µM; nearly all actives have a fitted effect of over 55% in size)
Method in brief: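 ME-180 NFkB-bla cells, 2,000/well; overnight attach; compound 5 hr, 37 C/5% CO2; LiveBLAzer substrate 1.5 hr RT; then CellTiter-Glo in same wells, 30 min RT, luminescence read.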

[9] = qHTS assay to identify small molecule agonists of the endoplasmic reticulum stress response signaling pathway (AID 1159516; active means well fitted activation curve with a large enough effect in the signal ratio in the repeat runs, not every such curve was filed as active; the % refers to the signal ratio)
Method in brief: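 HeLa ESRE-bla reporter line; cpd 5 h, 37 C/5% CO2; LiveBLAzer B/G FRET substrate 2 h RT; ex 405, em 460/530 nm.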

[10] = qHTS assay to identify small molecule agonists of the endoplasmic reticulum stress response signaling pathway - cell viability counter screen (AID 1159517; calls by dose curve;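 further: HeLa cells carrying an ER stress response element beta-lactamase reporter; series mostly up to about 61 µM; nearly all actives have a fitted effect of over 50% in size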)
Method in brief: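 Cpd-treated ESRE-bla HeLa (5 hr, 37 C) → LiveBLAzer 2 hr RT → CellTiter-Glo 30 min RT → luminescence.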

[11] = qHTS assay to identify small molecule antagonists of the retinoid-related orphan receptor gamma (ROR-gamma) signaling pathway - cell viability counter screen (AID 1159520); further: nearly all actives have a fitted effect of over 50% in size
Method in brief: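 Tet-on ROR gamma CHO cells (1,000/well) were plated 4 hr, given compounds in DMSO for 2 hr at 37 C, then induced with 1 uM final doxycycline for 16 hr. Viability was read as ATP by CellTiter-Glo luminescence after 30 min.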

[12] = molecular target: Nuclear receptor ROR-gamma (Homo sapiens) (UniProt P51449); assay: qHTS assay to identify small molecule antagonists of the retinoid-related orphan receptor gamma (ROR-gamma) signaling pathway (AID 1159521; further: nearly all actives have a fitted effect of over 50% in size; further: potency means the concentration at half of the fitted maximal effect)
Method in brief: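 Cells were plated, rested 4 h at 37 C, exposed to compounds for 2 h, then given 1 uM final doxycycline hyclate to induce RORγ expression. After 16 h, ONE-Glo luminescence from the ROR response element reporter was measured.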

[13] = qHTS assay to identify small molecule agonists of the AP-1 signaling pathway - cell viability counter screen (AID 1159525; calls by dose curve; further: nearly all actives have a fitted effect of over 55% in size)
Method in brief: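 Each titration point was normalised to DMSO and tetra n-octyl ammonium bromide controls. The read was Cell Titer Glo luminescence after 30 min at RT, following 5 h compound exposure of ME-180 AP-1-bla cells at 37 °C.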

[14] = qHTS assay to identify small molecule agonists of the AP-1 signaling pathway (AID 1159526; calls by dose curve)
[15] = qHTS assay to identify small molecule antagonists of the farnesoid-X-receptor (FXR) signaling pathway - cell viability counter screen (AID 743221; active means well fitted cell-killing curve with a large enough effect in the repeat runs, not every such curve was filed as active; further: nearly all actives have a fitted effect of over 50% in size)
Method in brief: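 Multiplexed counter screen: viability of FXR-bla HEK 293T cells under agonist stimulation by chenodeoxycholic acid (50 uM, final) and test compound for 16 h at 37 C, measured by CellTiter-Glo luminescence in the reporter wells.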

[16] = molecular target: Retinoic acid receptor RXR-alpha (Homo sapiens) (UniProt P19793); assay: qHTS assay to identify small molecule agonists of the RXR signaling pathway (AID 1159527; calls by dose curve; further: nearly all actives have a fitted effect of over 35% in size)
Chain of Retinoic acid receptor RXR-alpha (Homo sapiens) (P19793 whole entry, looked up): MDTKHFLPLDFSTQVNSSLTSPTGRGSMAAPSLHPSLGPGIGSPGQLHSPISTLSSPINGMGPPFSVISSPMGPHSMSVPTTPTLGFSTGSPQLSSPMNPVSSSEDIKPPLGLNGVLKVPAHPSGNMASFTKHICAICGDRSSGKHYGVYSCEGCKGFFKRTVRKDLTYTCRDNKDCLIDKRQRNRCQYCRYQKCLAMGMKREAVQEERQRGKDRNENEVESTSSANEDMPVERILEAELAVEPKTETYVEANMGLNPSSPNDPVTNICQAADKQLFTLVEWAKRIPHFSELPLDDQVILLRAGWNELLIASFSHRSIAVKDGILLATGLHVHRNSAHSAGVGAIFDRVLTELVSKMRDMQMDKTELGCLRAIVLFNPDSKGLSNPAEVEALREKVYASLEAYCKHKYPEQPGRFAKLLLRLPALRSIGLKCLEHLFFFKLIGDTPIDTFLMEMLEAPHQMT
Method in brief: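 Cells plated at 2,000/well, rested 5 hr at 37 C, pin-dosed with DMSO compound solutions, incubated 16 hr, then loaded with B/G FRET substrate for 2 hr at RT before dual-emission fluorescence reading.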

[17] = molecular target: Vitamin D3 receptor (Homo sapiens) (UniProt P11473); assay: qHTS assay to identify small molecule agonists of the vitamin D receptor (VDR) signaling pathway (AID 743222; calls by dose curve)
Chain of Vitamin D3 receptor (Homo sapiens) (P11473 whole entry, looked up): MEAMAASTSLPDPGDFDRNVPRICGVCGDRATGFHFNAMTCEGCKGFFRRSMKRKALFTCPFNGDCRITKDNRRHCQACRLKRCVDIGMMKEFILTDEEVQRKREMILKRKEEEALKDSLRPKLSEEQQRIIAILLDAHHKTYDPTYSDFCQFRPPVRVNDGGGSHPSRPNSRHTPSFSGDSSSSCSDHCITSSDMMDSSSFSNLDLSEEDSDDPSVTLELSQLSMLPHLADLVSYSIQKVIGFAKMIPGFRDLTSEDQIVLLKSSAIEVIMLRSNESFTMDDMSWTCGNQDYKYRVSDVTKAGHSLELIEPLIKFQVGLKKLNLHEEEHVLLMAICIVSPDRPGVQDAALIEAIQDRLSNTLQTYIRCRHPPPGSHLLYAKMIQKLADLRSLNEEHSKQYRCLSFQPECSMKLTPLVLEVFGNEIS
Method in brief: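 Beta-lactamase reporter readout (LiveBLAzer B/G FRET, 2 h RT) in VDR-bla cells after 16 h compound treatment at 37C, 5% CO2; cells pre-incubated 4 h before pin transfer of DMSO solutions.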

[18] = molecular target: Vitamin D3 receptor (Homo sapiens) (UniProt P11473); assay: qHTS assay to identify small molecule antagonists of the vitamin D receptor (VDR) signaling pathway (AID 743223; active means well fitted inhibition curve with a large enough effect in the signal ratio in the repeat runs, not every such curve was filed as active; the % refers to the signal ratio)
Method in brief: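 Cells carrying a VDR-driven beta-lactamase reporter (VDR-bla) were co-treated with compound and 3 nM final 1alpha,25-dihydroxyvitamin D3 for 16 h at 37C; reporter activity was measured as FRET substrate fluorescence after 2 h at room temperature.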

[19] = molecular target: Bile acid receptor (Homo sapiens) (UniProt Q96RI1); assay: qHTS assay to identify small molecule antagonists of the farnesoid-X-receptor (FXR) signaling pathway (AID 743217; active means well fitted inhibition curve with a large enough effect in the signal ratio in the repeat runs, not every such curve was filed as active; the % refers to the signal ratio)
Chain of Bile acid receptor (Homo sapiens) (Q96RI1 whole entry, looked up): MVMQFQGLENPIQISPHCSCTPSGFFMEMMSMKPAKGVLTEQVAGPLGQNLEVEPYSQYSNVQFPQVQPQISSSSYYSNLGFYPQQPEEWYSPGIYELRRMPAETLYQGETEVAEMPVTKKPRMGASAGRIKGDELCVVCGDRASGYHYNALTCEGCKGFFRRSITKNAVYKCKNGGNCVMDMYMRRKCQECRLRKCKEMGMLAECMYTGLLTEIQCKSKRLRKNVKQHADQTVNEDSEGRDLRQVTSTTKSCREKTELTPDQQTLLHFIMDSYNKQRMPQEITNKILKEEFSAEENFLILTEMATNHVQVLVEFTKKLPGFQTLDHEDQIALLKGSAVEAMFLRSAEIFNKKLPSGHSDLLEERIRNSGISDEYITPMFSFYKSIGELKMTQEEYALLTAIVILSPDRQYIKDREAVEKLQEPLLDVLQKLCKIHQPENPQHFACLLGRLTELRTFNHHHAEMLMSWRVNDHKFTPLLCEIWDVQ
Method in brief: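 Read-out: beta-lactamase FRET fluorescence (LiveBLAzer B/G substrate, 2 h, room temperature) in GeneBLAzer FXR-UAS-bla HEK 293T cells. Compounds were co-dosed with 50 uM chenodeoxycholic acid (final) and incubated 16 h at 37 °C.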

[20] = molecular target: Bile acid receptor (Homo sapiens) (UniProt Q96RI1); assay: qHTS assay to identify small molecule agonists of the farnesoid-X-receptor (FXR) signaling pathway (AID 743220; active means well fitted activation curve with a large enough effect in the signal ratio in the repeat runs, not every such curve was filed as active; the % refers to the signal ratio)
Method in brief: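 FXR-UAS-bla HEK 293T cells carrying a UAS-driven beta-lactamase reporter were plated for 5 h at 37C/5% CO2, then exposed to DMSO-dissolved Tox21 10K compounds for 16 h at 37C. A LiveBLAzer B/G FRET substrate was loaded for 2 h at room temperature before fluorescence reading.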

Measured: Potency

Clc1ccc(C2(Cn3cncn3)OCCO2)c(Cl)c1
inactive: [1] | [2] | [3] | [4] | [5] | [6] | [7] | [8] | [9] | [10] | [11] | [12] | [13] | [14]

CCNc1nc(NC(C)C(C)C)nc(SC)n1 (stereo unspecified)
inactive: [1] | [2] | [3] | [4] | [5] | [15] | [6] | [8] | [9] | [10] | [11] | [13] | [14] | [16]

CSC(C)(C)/C=N/O
inactive: [1] | [2] | [3] | [4] | [5] | [15] | [17] | [18] | [6] | [7] | [8] | [9] | [10] | [11] | [12] | [13] | [14]

ClC1(Cl)C2(Cl)C3(Cl)C4(Cl)C(Cl)(Cl)C5(Cl)C3(Cl)C1(Cl)C5(Cl)C24Cl (stereo unspecified)
inactive: [1] | [2] | [3] | [4] | [15] | [17] | [18] | [6] | [8] | [9] | [10] | [11] | [13] | [14] | [16]

COC(=O)C(C)N(C(=O)c1ccco1)c1c(C)cccc1C (stereo unspecified)
inactive: [1] | [3] | [4] | [5] | [17] | [18] | [6] | [7] | [8] | [9] | [10] | [11] | [13] | [14] | [16]

C[C@@H]1CC2=CC(=O)CC[C@@H]2[C@H]2CC[C@@]3(C)[C@@H](CC[C@]3(C)O)[C@@H]21
inactive: [1] | [3] | [19] | [5] | [15] | [17] | [18] | [6] | [7] | [8] | [9] | [10] | [11] | [13] | [14] | [16]

CC1=C2C[C@H]3[C@@H](CC=C4C[C@@H](O)CC[C@@]43C)[C@@H]2CC[C@]12O[C@@H]1C[C@H](C)CN[C@H]1[C@H]2C
active: [12] 8.41 µM
inactive: [4] | [19] | [15] | [17] | [18] | [6] | [7] | [8] | [9] | [10] | [11] | [13]

CCCCn1cc[n+](C)c1 (tested in a mixture with another compound)
inactive: [1] | [3] | [5] | [15] | [7] | [8] | [9] | [10] | [11] | [13] | [14] | [16]

Cc1ccn2nc(S(=O)(=O)Nc3c(F)cccc3F)nc2n1
inactive: [1] | [2] | [3] | [4] | [19] | [5] | [20] | [17] | [18] | [6] | [7] | [8] | [9] | [10] | [11] | [13] | [14] | [16]

COP(=O)(OC)O/C(=C\Cl)c1cc(Cl)c(Cl)cc1Cl
inactive: [1] | [3] | [19] | [5] | [8] | [9] | [10] | [11] | [13]
active: [12] 38.6 µM

N#CSCc1ccccc1
inactive: [1] | [3] | [4] | [19] | [5] | [17] | [18] | [6] | [7] | [8] | [9] | [10] | [11] | [13] | [14] | [16]

CC(C)N(C(=O)SC/C(Cl)=C/Cl)C(C)C
inactive: [2] | [3] | [4] | [19] | [5] | [20] | [15] | [17] | [18] | [6] | [7] | [8] | [9] | [10] | [11] | [12] | [16]

CCN(CC)CCc1c[nH]c2ccccc12
inactive: [1] | [2] | [3] | [19] | [5] | [15] | [8] | [9] | [10] | [11] | [12] | [16]

ClSC(Cl)(Cl)Cl
inactive: [1] | [4] | [15] | [6] | [7] | [8] | [9] | [10] | [11] | [12] | [13] | [16]

CCN(CC)CCN1C(=O)CN=C(c2ccccc2F)c2cc(Cl)ccc21
inactive: [2] | [3] | [4] | [19] | [5] | [15] | [17] | [18] | [6] | [7] | [8] | [9] | [10] | [11] | [12] | [13] | [14]

COc1cnc(OC)n2nc(NS(=O)(=O)c3c(OCC(F)F)cccc3C(F)(F)F)nc12
inactive: [2] | [3] | [4] | [15] | [6] | [7] | [8] | [9] | [10] | [11] | [12] | [13] | [14]

O=[N+]([O-])c1ccc(Cl)c(Cl)c1Cl
inactive: [1] | [2] | [3] | [4] | [5] | [15] | [17] | [6] | [7] | [8] | [9] | [10] | [11] | [12] | [13] | [16]

O=S(=O)(O)F
inactive: [1] | [3] | [4] | [20] | [15] | [17] | [18] | [8] | [9] | [10] | [11] | [13] | [14] | [16]
